This note sets out measurements from PubChem BioAssay (NCATS).

Records with an inconclusive call do not appear. Where a call stands in place of a potency, no number is given. A number with no mark means an inactive call. Calls of active or inactive are those of the source. Calls follow the shape of the dose curve; as a rule, active = well fitted inhibition curve with a large enough effect; inconclusive = small, poorly fitted or top-dose-only effect; inactive = no such curve, though single readings can be large or run the other way.
Potency is read from the fitted curve at half-maximal effect.

The nature of the experiment: Primary fluorescence-based thiol-reactive (MSTI) qHTS assay for identification of artifact compounds. (AID 1845221). Also: nearly all actives have a fitted effect of over 65% in size.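 As to activity change, negative = thiol reactive: thiol-reactive compounds lower the probe fluorescence signal.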 The note with it: MSTI thiol-reactivity probe, 1 h; series mostly up to 53.8 µM. The essentials:
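qHTS titration of compound; 4 uM MSTI, PBS pH 7.4, 2% DMSO; 1 h RT, dark; fluorescence 525/598 nm; normalized to Acetyl-MSTI and MSTI; 4-parameter Hill fit.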
On to `O=S(=O)(N[C@H]1CCCC[C@@H]1N1CCOCC1)c1ccc(Cl)cc1`, for which the Potency entry is “inactive”.
`Cc1ccnc(NC(=O)C(C)c2cccc(C(=O)c3ccccc3)c2)c1` (centres undefined): the Potency entry is “inactive”.
As for `NC(N)=N/N=C/c1ccccc1Cl`, the Potency entry was “inactive”.
On to `CNCCCC1(c2ccccc2)OC(C)(C)c2ccccc21` (centres undefined), for which the Potency entry was “inactive”.
`C=C1C(=O)O[C@@H]2C[C@H](C)C3=CC(=O)[C@H](O)[C@@]3(C)C[C@H]12`: the Potency was 11.9 µM (active).
As to `CC(C)/C=C1\NC(=O)C(C(C)C)n2c1nc1ccccc1c2=O` (centres undefined), the Potency result is “inactive”.
`CC/C=C\CC1C(=O)C=CC1(CCCCC1CCC(=O)O1)OC(C)=O` (centres undefined): the Potency entry was “inactive”.
Still for that read-out and setting: under `COc1ccc(CN2CCN(C(=O)CCNC(=O)c3ccc(C(C)(C)C)cc3)CC2)cc1` stands “inactive”.
Turning to `C=C1C(=O)O[C@H]2C3=C(C)CCC[C@]3(C)C(=O)C[C@@H]12`, the Potency result was “inactive”.
Take `NC(=O)c1nc(Nc2ccccc2)sc1NC(=O)C1CCCCC1`: the Potency was 1.68 µM (active).
For the compound `CCOC(=O)c1cnc2ccc(-c3cncc(NS(=O)(=O)c4ccccc4)c3)cn12`, the Potency entry is “inactive”.
Still for that read-out and setting: the figure for `Oc1ccc(-c2cnc3ccc(NCc4ccco4)nn23)cc1` is 5.97 µM (active).
As to `Fc1ccc(-c2cncc(CN3CCN(c4cccc5c4OCCO5)CC3)c2)cc1`, the Potency entry was “inactive”.
The same measure, in the same setting: the entry for `N#Cc1ccc2ncnc(NCCc3ccccc3)c2c1` is “inactive”.
`CCn1c(=O)n([C@H]2CCCN(c3nccc(-c4cc5ccccc5o4)n3)C2)c2ccccc21`: the Potency entry is “inactive”.
For `C=C(CCC1C(C)(O)CCC2C(C)(C)C(O)CCC12C)C(O)CO` (centres undefined), the Potency is 13.1 µM (active).
In the case of `COc1cc(O)c2c(c1)C1OC1C[C@H](O)[C@H](O)C(=O)/C=C\C[C@H](C)OC2=O` (some centres undefined), the Potency entry is “inactive”.
Same read-out and setting: under `C=C1C(=O)O[C@H]2C1CCC(C)=C1C(=O)C=C(C)[C@@]12O` (some centres undefined) stands “inactive”.
Regarding `CC(=O)OC1CC(O)(C(C)C)C2C(OC(=O)c3ccc(O)cc3)C=C(C)C(=O)CC12C` (centres undefined), the Potency entry was “inactive”.
On to `Cc1ccc(NC(=O)N2CCN(c3nc(N)nc4sc(-c5cccnc5)nc34)CC2)cc1`, for which the Potency entry was “inactive”.
Same read-out and setting: the entry for `C=C[C@]1(C)C[C@H](O)[C@H]2C(=C)C(=O)O[C@@H]2[C@H]1C(=C)CO` is “inactive”; for `C#CCOc1ccc2c(c1)c(-c1ccc(C(C)C)cc1)nc(=O)n2C(C)C` it is “inactive”; for `CNCc1cc(-c2ccccc2F)n(S(=O)(=O)c2cccnc2)c1` it is “inactive”.
Turning to `C=C1C(=O)OC2/C=C(\COC(C)=O)CC/C=C(\C=O)CC(OC(=O)C(C)CC)C12` (centres undefined), the Potency entry was “inactive”.
The same measure, in the same setting: the entry for `CCC(C)CNCC(=O)N1CCc2sccc2C1COc1cccc(C)c1` (centres undefined) is “inactive”; for `N[C@@H]1c2cccnc2[C@H](OC(=O)N2CCC(n3c(=O)[nH]c4ncccc43)CC2)CC[C@H]1c1cccc(F)c1F` it is “inactive”.
The same measure, in the same setting: under `Cn1cc(-c2ccc(F)c(C(F)(F)F)c2)nc1C1CCN(c2ncnc3[nH]ncc23)CC1` stands “inactive”; under `C=C1C(=O)O[C@@H]2[C@H]1CCC(C)=C(CCC(=O)O)[C@@]2(C)O`, “inactive”.
For `CNc1cccc(CCOc2ccc3c(c2)CN(CC(F)(F)F)C(=O)[C@H](CC(=O)O)C3)n1`, the Potency result is “inactive”.
In the case of `CC(CCC1(O)OC2CC3C4CC=C5CC(O[C@@H]6O[C@H](CO)[C@@H](O[C@@H]7O[C@@H](C)[C@H](O)[C@@H](O)[C@H]7O)[C@H](O)[C@H]6O[C@@H]6O[C@@H](C)[C@H](O)[C@@H](O)[C@H]6O)CCC5(C)C4CCC3(C)C2C1C)CO[C@@H]1O[C@H](CO)[C@@H](O)[C@H](O)[C@H]1O` (some centres undefined), the activity change, negative = thiol reactive was 218% [at 11.5 µM].
As to `Cc1cc(C(=O)Cn2cc(C#N)ccc2=O)c(C)n1Cc1ccccc1`, the Potency entry was “inactive”.
For `Nc1ncnc2c1nc(Cl)n2C1OC2COP(=O)(O)OC2C1O` (centres undefined), the Potency result is “inactive”.
With `CCCC(CCC)C(=O)NCc1ccc2c(cnn2-c2ccccc2OC)c1`, the Potency entry was “inactive”.
Take `CNC(=O)c1cc(Oc2ccc(NC(=O)c3cccc(C(F)(F)F)c3)cc2)ccn1`: the Potency entry is “inactive”.
Consider `O=C1Nc2nc(-c3c(O)cccc3OCC3CC3)cc([C@@H]3CCCNC3)c2CO1`, for which the Potency result is “inactive”.
On to `CC1(C)C2CCC(CO[C@@H]3O[C@H](CO[C@@H]4OC[C@](O)(CO)[C@H]4O)[C@@H](O)[C@H](O)[C@H]3O)C1C2` (some centres undefined), for which the Potency result is “inactive”.
Consider `COc1ccc(S(=O)(=O)N2CCC[C@H]2C(=O)Nc2cc(C)cc(C)c2)cc1`, for which the Potency entry was “inactive”.
Turning to `Cc1ccccc1C(C(=O)NC1CCCCC1)N(C(=O)Cn1cnc2ccccc21)c1cccc(F)c1` (centres undefined), the Potency entry was “inactive”.
For `CN(C)CCOC(C)(c1ccccc1)c1ccc(Cl)cc1` (centres undefined), the Potency result is “inactive”.
